We go through 40 compounds from PubChem BioAssay (NCI).

Compounds without any hit were thinned out: in the full panel of roughly 83,000, 20% have a hit.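 Compound tested at a single concentration for 48 hours in 96-well plates; a percent growth value below 10 was scored as active.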 Active and inactive are the calls of the source.

One test deals with OVCAR-8 ovarian. The test is described as follows: NCI-60 one-dose screen, 48 h (100 = growth as untreated, 0 = no growth, -100 = all killed). The settings on record: 10 µM unless noted.
Turning to `COc1ccc(C(=O)N2c3ccccc3Sc3ccccc32)c(OC)c1`, the growth is 27.9% (inactive).
Still for that read-out and setting: under `Cc1c(-c2ccc(O)cc2)n(Cc2ccc(OCCN3CCCCCC3)cc2)c2ccc(O)cc12` stands 84.7% (inactive); under `Cc1ccc(Nn2c(SCC(=O)Nc3nc(-c4ccccc4)cs3)nc(C)c2C)cc1`, 55.5% (inactive).
Same read-out and setting: under `CC(C)c1ccc(C(=O)Nc2nc3ccc(O)c(CN(C)C)c3s2)cc1` stands 82.8% (inactive).

The test system of another test is OVCAR-5 ovarian. Described as above. The settings on record: 10 µM unless noted.
On to `O=C(Nc1nc2ccc(C(=O)N3CCN(/C=C/c4ccccc4)CC3)cc2s1)c1ccc(NCCc2ccccc2)c([N+](=O)[O-])c1`, for which the growth was 83.6% (inactive).
On the same count and under the same terms, in the case of `COC12C=C/C(=C(/C(=O)OCc3ccncc3)C(=O)CCCCCCCCC3(OC)C=C/C(=C(/C(=O)OCc4ccncc4)C(=O)CCCCCCCC1)O3)O2` it was -20.7% (active).
`Cc1ccc2c(n1)C(=O)C(Br)=C(C1CCCC1)C2=O`: the growth is 106% (inactive).
In the case of `C#COc1cccc(Nc2c(C#N)cnc3ncc(NC(=O)CCl)cc23)c1`, the growth was 42.9% [6.25 µM] (inactive).
On the same count and under the same terms, under `COc1cc(-c2csc(NC(=O)c3ccc(N4CCOCC4)c(C(F)(F)F)c3)n2)cc(OC)c1OC` stands 83.9% (inactive); under `CC/C=C\C[C@H](O)C/C=C1/C(=O)C=C[C@@H]1C/C=C\CCCC(=O)N(C)C`, 19.2% (inactive); under `Oc1c(I)cc(I)cc1CNCCN(Cc1ccccn1)Cc1ccccn1`, -24.3% (active).
Same read-out and setting: under `CC1=C([Se]CC(OC(=O)CC[Se]c2ccccc2)C(=O)NC(C)(C)C)C(=O)c2ccccc2C1=O` (centres undefined) stands -63.1% (active); under `Cc1cn(-c2cc(NC(=O)c3cncc(C#Cc4cnc(N)c5ncccc45)c3)cc(C(F)(F)F)c2)cn1`, 60.3% (inactive); under `CC(C)c1ccc(-n2c(=S)[nH]c3sc4cc(O)ccc4c3c2=O)cc1`, 100% (inactive).
The same measure, in the same setting: in the case of `COc1ccccc1CNc1c2ccccc2nc2ccccc12` it was 49.8% (inactive).
For the compound `COC(=O)c1nc(-c2ccccc2)oc1S(=O)(=O)Cc1ccccc1`, the growth is 102% (inactive).
On the same count and under the same terms, under `O=C1/C(=C/c2ccccc2Br)COc2ccc(O)cc21` stands 91.9% (inactive); under `C/C(Cc1ccc(Cl)cc1)=C(\c1ccc(O)cc1)c1ccc(Cl)cc1`, 92.5% (inactive); under `COC12C=C/C(=C(/C(=O)OCc3ccncn3)C(=O)CCCCCCCCC3(OC)C=C/C(=C(/C(=O)OCc4ccncn4)C(=O)CCCCCCCC1)O3)O2`, -2.72% (active).
The same measure, in the same setting: under `CCc1ccccc1-n1c(-c2ccc(OC)cc2)cc(-c2ccc(OC)cc2)c(C#N)c1=O` stands 92.7% (inactive); under `COCCn1cc(-c2csc(-c3cn(C)c4ccc(Br)cc34)n2)c2cccnc21`, 68.3% (inactive); under `C=CCc1c(O)c(C(=O)/C=C/c2ccccc2)c(OC)c2ccoc12`, 90.5% (inactive).
Still for that read-out and setting: under `COc1cc(-c2nc3sccn3c2-c2ccnc(NCCNS(=O)(=O)c3ccccc3)n2)ccc1F` stands 113% (inactive).
Regarding `O=c1c2cnn(-c3ccccc3)c2n2c(CN3CCOCC3)nnc2n1-c1ccccc1`, the growth was 114% (inactive).
The same measure, in the same setting: under `O=C1C(Cl)=C(Nc2ccc(S(=O)(=O)N3CCOCC3)cc2)C(=O)c2ccccc21` stands 38.1% (inactive); under `O=C(COc1ccc(-c2nc3cc(Cl)c(Cl)cc3[nH]2)cc1)N=Nc1c(O)[nH]c2ccc(Cl)cc12`, 95.6% (inactive); under `CC1CCc2c(C(=O)Nc3ncc(Cc4cccc([N+](=O)[O-])c4)s3)csc2C1` (centres undefined), 34.7% (inactive).
Same read-out and setting: in the case of `CC(C)(Sc1cc(C(C)(C)C)c(O)c(C(C)(C)C)c1)Sc1cc(C(C)(C)C)c(OC(=O)CCCC(=O)O)c(C(C)(C)C)c1` it was 100% (inactive); in that of `CCSc1oc(-c2ccccc2)nc1[P+](c1ccccc1)(c1ccccc1)c1ccccc1`, 27.6% (inactive); in that of `C#CCOC(=O)/C=C/c1cn(-c2ccccc2)nc1-c1ccc(OC)cc1`, 91% (inactive).
On the same count and under the same terms, in the case of `Cc1ccc(CNc2ccc3nc(CCC4CCCCC4)[nH]c3c2)cc1` it was 57.8% (inactive).
As to `CCn1c(SCC(=O)N/N=C(\C)c2ccc(Cl)cc2)nc2c1c(=O)n(C)c(=O)n2C`, the growth is 99% (inactive).
The same measure, in the same setting: in the case of `COc1ccc(\C=N/N=C(N)/C(N)=N\N=C/c2ccc(OC)cc2)cc1` it was 107% (inactive); in that of `c1cc2c(ccc3[nH]c(-c4ccc5[nH]ncc5c4)c4c(c32)CCCC4)n1`, 80.4% (inactive).
Same read-out and setting: under `Cc1ccc2c(Cn3cc(CSc4nc5ccccc5o4)nn3)cc(=O)oc2c1` stands 116% (inactive).
Still for that read-out and setting: in the case of `C=C(C)[C@@H]1CCC[C@]2(COS(=O)(=O)c3ccc(C)cc3)CC[C@]3(C)[C@@H](CC[C@@H]4[C@@]5(C)CCCNC(C)(C)[C@@H]5CC[C@]43C)[C@@H]12` it was 63.3% (inactive).
As to `COC(=O)c1c(C)c2n(c1C)C(=O)C(c1ccccc1)=C2`, the growth was 68.9% (inactive).
Still for that read-out and setting: in the case of `COc1cc2cc(NCc3cccc(Cl)c3)nc(C)c2cc1OC` it was 43.7% (inactive); in that of `CCN(CC)Cc1cc(C=C2C(=O)NC(=S)NC2=O)cc(OC)c1O`, 104% (inactive).
Turning to `Cc1cc(=O)oc2cc(OCc3nn4c(Nc5nc6ccccc6s5)c(-c5ccccc5)nc4s3)ccc12`, the growth was 97.5% (inactive).
Take `COc1ccc(C(=O)N2c3ccccc3Sc3ccccc32)c(OC)c1`: the growth was 47.8% (inactive).
Still for that read-out and setting: under `Cc1c(-c2ccc(O)cc2)n(Cc2ccc(OCCN3CCCCCC3)cc2)c2ccc(O)cc12` stands 87.9% (inactive); under `Cc1ccc(Nn2c(SCC(=O)Nc3nc(-c4ccccc4)cs3)nc(C)c2C)cc1`, 81.8% (inactive).
The same measure, in the same setting: under `CC(C)c1ccc(C(=O)Nc2nc3ccc(O)c(CN(C)C)c3s2)cc1` stands 70.1% (inactive).
